TDP1 cell CPT: growth inhibition of DT40 Tdp1-/-;hTDP1 cells with camptothecin (screen for TDP1 inhibitors) | chicken DT40 Tdp1-/-;hTDP1 cells + 20 nM CPT, ATP luminescence, 48 h | Potency, µM (doses to about 46.2 µM), for the others: at the top dose activity change, negative = growth inhibition, usual class: inhibitors | 420,000 tested, 12% active; note: potency is the fitted concentration of half-maximal effect; % is set by controls: 0 for no effect and ±100 for the full control effect; nearly all actives have a fitted effect of over 55% in size
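Chicken DT40 Tdp1-/- cells stably complemented with human TDP1 were seeded at 400 cells/well in medium containing 20 nM camptothecin, exposed to pin-transferred compounds, and grown at 37 °C for at least 48 hr. Viability was read as ATP luminescence.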
TDP1 block: blocks human tyrosyl-DNA phosphodiesterase 1; 350,000 tested, 0.28% active; recombinant TDP1, AlphaScreen DNA substrate cleavage; Q9NUW8; Potency, µM (doses to about 130 µM), inactives show at the highest dose activity change, negative = inhibition, usual class: inhibitors; note: potency is the fitted concentration of half-maximal effect; % is set by controls: 0 for no effect and ±100 for the full control effect; nearly all actives have a fitted effect of over 40% in size
Target sequence (Q9NUW8 whole entry, looked up): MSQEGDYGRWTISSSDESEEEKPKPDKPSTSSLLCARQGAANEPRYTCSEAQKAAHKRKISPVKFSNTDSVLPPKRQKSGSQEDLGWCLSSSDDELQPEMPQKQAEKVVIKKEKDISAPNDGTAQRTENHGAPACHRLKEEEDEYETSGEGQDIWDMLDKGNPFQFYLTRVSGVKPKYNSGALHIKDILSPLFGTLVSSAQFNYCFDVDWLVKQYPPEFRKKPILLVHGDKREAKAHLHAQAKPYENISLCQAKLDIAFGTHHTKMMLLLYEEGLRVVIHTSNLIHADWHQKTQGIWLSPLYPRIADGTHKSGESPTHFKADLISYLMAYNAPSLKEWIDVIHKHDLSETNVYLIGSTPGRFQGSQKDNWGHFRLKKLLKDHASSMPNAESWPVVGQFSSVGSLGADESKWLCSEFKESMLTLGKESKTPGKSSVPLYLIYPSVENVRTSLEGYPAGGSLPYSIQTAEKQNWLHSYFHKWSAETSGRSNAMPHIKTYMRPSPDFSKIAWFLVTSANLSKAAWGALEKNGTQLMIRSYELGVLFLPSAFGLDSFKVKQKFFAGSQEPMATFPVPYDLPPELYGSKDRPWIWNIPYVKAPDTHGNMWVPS
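Recombinant human Tdp1 (E. coli-expressed, 1 nM final) preincubated with compounds 15 min at room temperature, then 5'-biotin/3'-phosphotyrosine-FITC DNA substrate (15 nM final) added for 5 min. AlphaScreen beads (10 ug/ml final) added 10 min; cleavage lowers signal.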
IL1B secr inh: inhibitors of inflammasome signaling (IL-1 beta secretion) | THP-1 LPS/ATP IL-1B secretion, AlphaLISA, 16 h; stronger effect = lower value | activity change, % at 57.5 µM | 360,000 tested, 4.7% active | AID 743279; in the data active = activity change below about -50%; inconclusive = mostly about -30% to -49%; note: % is set by controls: 0 for no effect and ±100 for the full control effect
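THP-1 cells pretreated 1 hr with compounds (up to 57.5 uM final), then stimulated with LPS (250 ng/mL final) plus ATP (1.25 mM final); secreted IL-1B measured by AlphaLISA after 16 hr, decreased signal indicating inhibition.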
TDP1 cell noCPT: qHTS for Inhibitors of human tyrosyl-DNA phosphodiesterase 1 (TDP1): qHTS in cells in absence of CPT | 420,000 tested, 15% active | Potency, µM (top dose mostly 46.2 µM), for the others: at the top dose activity change, negative = growth inhibition, hits mostly inhibitors | DT40 Tdp1-/- hTDP1 cells, no CPT, ATP luminescence, 48 h; note: potency is the fitted concentration of half-maximal effect; % is set by controls: 0 for no effect and ±100 for the full control effect; nearly all actives have a fitted effect of over 55% in size
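Chicken DT40 Tdp1-/- cells complemented with human TDP1, screened without camptothecin (DMSO vehicle only), 400 cells/well. Compounds pin-transferred, cells incubated at 37 °C for at least 48 hr. Growth read as ATP-dependent luminescence (CellTiter-Glo, 30 min at RT).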
HepG2 tox: HepG2 cytotoxicity, counter-screen for TGF-b inhibitors. HepG2 CAGA-GFP viability, ATP luminescence, 18 h. Potency, µM (titrated, usually from 46.1 µM), without a hit: at the highest dose activity change, negative = cytotoxicity, most hits filed as cytotoxic. 410,000 tested, 0.76% active; note: potency is the fitted concentration of half-maximal effect
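CellTiter-Glo luminescence gave cytotoxicity after 18 hours at 37 degrees C. The cells were HepG2 CAGA-GFP in 1% FBS DMEM, stimulated with 500 pg/mL TGF-beta after compound addition. %Activity was normalised to no-cell wells (complete cell-killing) and DMSO (no toxicity), and curves were fitted and classified.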
TGFb inhibitor: inhibitors of TGF-b signaling. HepG2 CAGA-GFP TGF-b/SMAD3 reporter, GFP fluorescence, 18 h; TGF-beta stimulated, 500 pg/mL final. Potency, µM (doses to about 46.1 µM), for inactives: at the highest dose activity, negative = inhibition, actives largely listed as inhibitors. 410,000 tested, 1.2% active; note: potency is the fitted concentration of half-maximal effect; % is set by controls: 0 for no effect and ±100 for the full control effect; nearly all actives have a fitted effect of over 65% in size
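Smad-responsive CAGA-GFP expression was quantified in HEPG2 cells exposed to compounds and 500 pg/mL final TGF-beta for 18 h at 37 degrees C; unstimulated wells defined full inhibition.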
Numbers without * were called inactive; i = inactive; ? = inconclusive; . = no result shown; [ ] = remark or other dose. A selection: hits, their analogues and other compounds. The true share with any hit is near 19%. Unless noted, calls come from the whole dose curve; as a rule, active = well fitted curve in the direction sought with a large enough effect; inconclusive = small, poorly fitted or top-dose-only effect, or another doubt; inactive = no such curve, though single readings can be large; an effect the other way counts as inactive or inconclusive.

SMILES	TDP1 cell CPT	TDP1 block	IL1B secr inh	TDP1 cell noCPT	HepG2 tox	TGFb inhibitor
Cc1ccc(SCCNC(=O)CN(c2ccccc2)S(=O)(=O)N(C)C)cc1	-29%	2%	.	?	-23%	?
Cc1cc(C)c2c(CN3CCN(c4ccccc4F)CC3)cc(=O)oc2c1	23µM*	.	14	?	-11%	-5%
Cc1ccc(N2CC(C(=O)NCc3nnnn3-c3ccc(C)c(C)c3)CC2=O)cc1C (centres undefined)	-26%	5%	.	?	8%	?
CCN1CCN(S(=O)(=O)c2ccc(Cl)c(C(=O)N(C)Cc3ccco3)c2)CC1	?	7%	1	?	-14%	0%
O=C(O)c1ccc(/C=C2/SC(=S)N(Cc3ccccc3)C2=O)cc1	-23%	.	20	18%	-2%	25%
CCOC(=O)C1=C(C)C/C(=N\NC(=O)c2ccccc2O)CC1	8.2µM*	4%	1	?	-35%	-14%
CCCCCCCCN1C(=O)[C@H](CC(=O)NCCCN2CCCC2=O)C[C@@]2(C(=O)OCC)CCCC=C12	?	.	-12	?	.	.
CC(=O)c1ccc(OC2(C)CCN(CCOc3ccc(C)cc3)C2)cc1 (centres undefined)	16µM*	.	-12	5.8µM*	-11%	-18%
Cc1cccc2sc(NC(=O)c3cc(S(=O)(=O)N(C)C)ccc3N3CCCC3)nc12	?	5%	-124*	18µM*	-28%	?
O=C(C[C@@H]1C/C=C\C[C@H](Cc2ccc(F)cc2)C(=O)OC[C@@H]2CCCN2C1=O)N[C@H](CO)Cc1ccccc1	18µM*	2%	-1	16µM*	-14%	?
COc1ccccc1-c1cc(C(=O)NCc2cccs2)no1	-18%	-6%	29	-25%	-8%	0%
Cn1c(=O)c(CCc2ccccc2)nc2cnc(N3CCNCC3)nc21	?	.	.	9.2µM*	.	.
O=C(C[C@H]1C/C=C\C[C@@H](Cc2ccc(F)cc2)C(=O)O[C@@H](c2ccccc2)CNC1=O)N[C@@H](CO)Cc1ccccc1	-14%	-4%	-1	-17%	-8%	-2%
COc1ccc(OCC(=O)Nc2cc(-c3nn(C)c(=O)c4ccccc34)ccc2OC)cc1	16µM*	2%	-2	16µM*	-21%	-11%
Cc1ccc(S(=O)(=O)N2CCC(C(=O)Nc3ccccc3N3CCCCC3)CC2)cc1C	18µM*	5%	16	?	0%	-9%
COc1ccc(C(=O)Nc2cccc(-c3nnc(-c4ccco4)o3)c2)cc1	18µM*	-3%	-29	16µM*	-7%	?
COC(=O)C/C=C\[C@@H](C)[C@@H](/C=N\OC[C@@H]1O[C@H](c2ccccc2)C=C[C@@H]1Oc1ccc(OC)cc1)OC	.	1%[21 µM]	.	.	.	.
Cc1cccc(NC(=O)COc2ccccc2C(=O)NC(C)c2ccccc2)c1 (centres undefined)	?	2%	14	29µM*	-54%	?
COC(=O)c1[nH]c2cc(OC)ccc2c1NC(=O)CCN1CCN(c2cccc(C)c2C)CC1	?	4%	-15	21µM*	-7%	?
CS(=O)(=O)c1ccccc1-c1nc(-c2cc(C(F)(F)F)cc(C(F)(F)F)c2)no1	?	2%	8	-4%	3%	4%
COc1ccc(Nc2nc(N)c([N+](=O)[O-])c(NCCO)n2)cc1	-2%	.	.	-24%	-35%	?
CC1=C(C(=O)Nc2ccc([N+](=O)[O-])cc2)C(c2cccc(C(F)(F)F)c2)NC(=S)N1c1ccccc1 (centres undefined)	13µM*	7%	?	16µM*	-56%	?
COc1ccc(OCC(=O)NNC(=S)NC(=O)C2CCCCC2)cc1	.	7%	.	.	.	.
CCCCn1c(C(C)NC(=O)CC)nc2ccccc21 (centres undefined)	23µM*	6%	29	12µM*	-1%	-14%
CCCS(=O)(=O)c1nc(S(=O)(=O)c2ccc(C)cc2)c(NC(C)c2ccccc2)s1 (centres undefined)	?	5%	.	10µM*	-61%	.
SMILES	TDP1 cell CPT	TDP1 block	IL1B secr inh	TDP1 cell noCPT	HepG2 tox	TGFb inhibitor
CC1(C(=O)N2CCCCC2)CCN1C(=O)C1(c2ccccc2)CC1 (centres undefined)	1%	.	21	-6%	0%	-2%
CCOc1cc(CNC(=O)c2ccccc2NC(=O)c2nsc3ccccc23)ccc1OC	16µM*	5%	.	18µM*	-14%	-7%
C/C(=N/NC(=O)c1cc(-c2ccccc2)nc2c(Cl)cccc12)c1cccnc1	10%	4%[56.1 µM]	-1	-28%	-52%	-22%
COc1ccccc1N1CCN(C(=O)c2ccc(C(C)(C)C)cc2)CC1	4.6µM*	2%	-11	5.8µM*	-76%	-22%
Cc1ccc(S(=O)(=O)N2CCc3cc(C(=O)Nc4c(C)cccc4C(C)C)ccc32)cc1	?	-2%	.	?	1%	-13%
Nc1nc(Cl)nc2c1ncn2C1OC(CO)C(O)C1F (centres undefined)	.	4%	.	.	.	.
O=C(NCC(=O)N1CCC(Cc2ccccc2)CC1)c1ccccc1F	?	.	?	21µM*	-30%	7%
Cc1cccc(NC(=O)c2nc[nH]c2C(=O)N(C)Cc2ccccc2)c1	?	1%	-6	?	4%	-3%
CCOC(=O)c1[nH]c2cc3c(cc2c1NC(=O)CN1CC(C)CC(C)C1)OCO3 (centres undefined)	?	2%	-17	26µM*	-19%	?
CCc1ccc(C(=O)NNC(=O)c2ccc(=O)n(C)n2)cc1	-9%	4%	-9	0%	-2%	-9%
CN1CCN(c2nc(-c3cccc(C#N)c3)nc3ccccc23)CC1	?	10%[56.1 µM]	.	?	.	.
Cc1nn(-c2ccc(F)cc2)c(Cl)c1C(=O)OC(C)C(=O)N(C)C1CCCCC1 (centres undefined)	?	-1%	-21	12µM*	-38%	?

High-throughput results: PubChem, National Center for Advancing Translational Sciences (NCATS)
